Activity calls are given as the source filed them.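 The calls were made as follows, unless noted: active = compounds that lower viability of the colon cancer cells in the luminescence readout, with no numeric limit stated; inactive = the rest.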
Experiments:
[1] = stimulators of nuclear beta-catenin in C2C12, primary screen, imaging, WNT3A-conditioned medium, mouse C2C12, NPC library (AID 1117326; in the data active = nuclear beta-catenin stimulation mostly above about 4.2%, no sharp cut-off; inactive = mostly below about 10%; also: reference of the scale not given here); settings: stronger effect = higher value
[2] = stimulators of insulin release from INS-1E, primary screen, cell-based, 5 mM glucose, NPC library (AID 1117329;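 active = compound raises insulin release from rat beta cells at 5 mM glucose, no numeric limit stated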; also: reference of the scale not given here); settings: rat INS-1E insulin secretion, at 10 µM, stronger effect = higher value
[3] = growth inhibition of GSK3B-pretreated HCT116 cells – cell-based, CellTiter-Glo, 0.2 to 20 µM (AID 1117336;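 active = compounds lowering colon cancer cell viability after pretreatment blocking the GSK3B kinase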); settings: HCT116 viability after GSK3B inhibitor, at 20 µM, stronger effect = higher value
[4] = inhibition of endothelial tube formation, primary screen, imaging, VEGF stimulated, CD31 staining, tube area, NPC library (AID 1117340;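 active = compound that reduces growth-factor-driven endothelial tube area in a mixed cell culture, no cutoff stated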); settings: VEGF-stimulated ADSC/ECFC co-culture, at 10 µM, stronger effect = higher value
[5] = glucagon-like peptide 1 release enhancers, primary assay, NCI-H716 cell line, NPC library (AID 1117341;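 active = compound raises GLP1 secretion from the human gut endocrine cells, with no numeric limit stated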; also: reference of the scale not given here); settings: NCI-H716 cells, at 10 µM, stronger effect = higher value
[6] = HCT116 colon cancer cell growth inhibition, primary screen, CellTiter-Glo luminescence, NPC library (AID 1117342;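 active = compounds that lower survival of HCT116 colon cancer cells in the luminescence readout, no numeric limit stated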); settings: at 20 µM (top of the series)
[7] = CellTiter-Glo luminescent readout of SW480 viability loss, NPC library primary (AID 1117343); settings: CellTiter-Glo luminescence; at 20 µM (top of the series)
[8] = decreased DLD-1 cellular survival, CellTiter-Glo luminescent readout, NPC compound collection, primary HTS (AID 1117346;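 active = compounds that lower survival of DLD-1 colon cancer cells in the luminescence readout, no cutoff given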); settings: DLD-1 viability, CellTiter-Glo luminescence; at 20 µM (top of the series)

NC[C@H]1O[C@H](O[C@H]2[C@H](O[C@@H]3O[C@H](CO)[C@@H](O)[C@H]3O)C(O)[C@H](N)C[C@@H]2N)[C@H](N)[C@@H](O)[C@@H]1O (stereo partly specified)
inactive: nuclear beta-catenin stimulation ([1]; at 10 µM) 0.5% | insulin secretion stimulation [2] 1.4% | viability decrease [3] -14.9% | tube area decrease [4] -12.5% | GLP1 secretion stimulation [5] 0.7% | inhibition of viability [6] 2.3% | viability decrease (inhibition) [7] 0.4% | viability decrease (inhibition) [8] -14.4%
2.2%: nuclear beta-catenin stimulation ([1]; stimulation, at 2 µM)

O=C(Nc1ccc([N+](=O)[O-])cc1)Nc1ccc([N+](=O)[O-])cc1
active: tube area decrease [4] 62.3%
inactive: nuclear beta-catenin stimulation ([1]; at 10 µM) 3.2% | insulin secretion stimulation [2] -3.6% | viability decrease [3] -7.9% | GLP1 secretion stimulation [5] -0.9% | inhibition of viability [6] -44.5% | viability decrease (inhibition) [7] 44.3% | viability decrease (inhibition) [8] -16.4%
1.9%: nuclear beta-catenin stimulation ([1]; stimulation, at 2 µM)

CN[C@@H]1[C@H](O)[C@H](O[C@@H]2[C@H](O)[C@@H](O[C@H]3O[C@H]([C@@H](C)NC)CC[C@H]3N)[C@@H](N)C[C@H]2N)OC[C@]1(C)O
-0.4%: nuclear beta-catenin stimulation ([1]; stimulation, at 2 µM)
inactive: nuclear beta-catenin stimulation ([1]; at 10 µM) -0.1% | insulin secretion stimulation [2] 1.1% | viability decrease [3] 7.9% | tube area decrease [4] 0.9% | GLP1 secretion stimulation [5] 2.8% | inhibition of viability [6] 6.73% | viability decrease (inhibition) [7] 29.9% | viability decrease (inhibition) [8] -5.6%

CC(=O)N/N=C/c1ccc([N+](=O)[O-])o1
inactive: nuclear beta-catenin stimulation ([1]; at 10 µM) 9.9% | insulin secretion stimulation [2] -3.3% | viability decrease [3] 16.4% | tube area decrease [4] 20.9% | GLP1 secretion stimulation [5] 5.7% | inhibition of viability [6] 9%
active: viability decrease (inhibition) [7] 104% | viability decrease (inhibition) [8] 80.5%
-0.2%: nuclear beta-catenin stimulation ([1]; stimulation, at 2 µM)

Oc1ccc(C(O)CNCCCCCCNCC(O)c2ccc(O)c(O)c2)cc1O (stereo unspecified)
-2.3%: nuclear beta-catenin stimulation ([1]; stimulation, at 2 µM)
active: viability decrease [3] 76.1%
inactive: nuclear beta-catenin stimulation ([1]; at 10 µM) -0.7% | insulin secretion stimulation [2] 1.65% | tube area decrease [4] -0.1% | GLP1 secretion stimulation [5] 4.5% | inhibition of viability [6] 43% | viability decrease (inhibition) [7] 42.9% | viability decrease (inhibition) [8] 40.4%

Cc1ccc(O)c(-n2nc3ccccc3n2)c1
inactive: nuclear beta-catenin stimulation ([1]; at 10 µM) -0.7% | insulin secretion stimulation [2] -1.4% | viability decrease [3] 8.75% | tube area decrease [4] -28.1% | GLP1 secretion stimulation [5] 4.2% | inhibition of viability [6] -0.8% | viability decrease (inhibition) [7] 40.7% | viability decrease (inhibition) [8] 13.8%
-0.3%: nuclear beta-catenin stimulation ([1]; stimulation, at 2 µM)

CC1(C)OC[C@@H]2O[C@@]3(C(=O)O)OC(C)(C)O[C@H]3[C@@H]2O1
-0.3%: nuclear beta-catenin stimulation ([1]; stimulation, at 2 µM)
inactive: nuclear beta-catenin stimulation ([1]; at 10 µM) -1.7% | insulin secretion stimulation [2] 4.8% | viability decrease [3] -3% | tube area decrease [4] -12.4% | GLP1 secretion stimulation [5] -3.6% | inhibition of viability [6] -1.6% | viability decrease (inhibition) [7] 26.9% | viability decrease (inhibition) [8] 0.3%

Cc1ccc(CCn2c3c(c4cc(Cl)ccc42)CN(C)CC3)cn1
0.7%: nuclear beta-catenin stimulation ([1]; stimulation, at 2 µM)
active: insulin secretion stimulation [2] 42% | inhibition of viability [6] 62.1% | viability decrease (inhibition) [7] 81.6%
inactive: nuclear beta-catenin stimulation ([1]; at 10 µM) 0.2% | viability decrease [3] 40.3% | tube area decrease [4] 3.4% | GLP1 secretion stimulation [5] 1.7% | viability decrease (inhibition) [8] 11.5%

CCN1CCN(c2cc(-c3ccc(F)cc3)c3c(n2)CCCCCC3)CC1
inactive: nuclear beta-catenin stimulation ([1]; at 10 µM) 0.2% | insulin secretion stimulation [2] 1.9% | tube area decrease [4] 24% | GLP1 secretion stimulation [5] 11.2%
active: viability decrease [3] 104% | inhibition of viability [6] 113% | viability decrease (inhibition) [7] 132% | viability decrease (inhibition) [8] 102%
-3.3%: nuclear beta-catenin stimulation ([1]; stimulation, at 2 µM)

CCCCCCCC(=O)OCC(O)CO (stereo unspecified)
inactive: nuclear beta-catenin stimulation ([1]; at 10 µM) -2% | insulin secretion stimulation [2] 2.1% | viability decrease [3] -10.8% | tube area decrease [4] -3.1% | GLP1 secretion stimulation [5] -3.4% | inhibition of viability [6] -7.47% | viability decrease (inhibition) [7] 16.9% | viability decrease (inhibition) [8] -20.5%
-1.7%: nuclear beta-catenin stimulation ([1]; stimulation, at 2 µM)

O=C1Nc2ccccc2C1(c1ccc(O)cc1)c1ccc(O)cc1
inactive: nuclear beta-catenin stimulation ([1]; at 10 µM) -0.4% | insulin secretion stimulation [2] 0.6% | tube area decrease [4] 16.2% | GLP1 secretion stimulation [5] 5.4% | viability decrease (inhibition) [7] 38.2%
-1.6%: nuclear beta-catenin stimulation ([1]; stimulation, at 2 µM)
active: viability decrease [3] 54.5% | inhibition of viability [6] 71.7% | viability decrease (inhibition) [8] 56.5%

CN1CC(=O)NC1=N
1.5%: nuclear beta-catenin stimulation ([1]; stimulation, at 2 µM)
inactive: nuclear beta-catenin stimulation ([1]; at 10 µM) -0.7% | insulin secretion stimulation [2] 4.1% | viability decrease [3] -24% | tube area decrease [4] 21.3% | GLP1 secretion stimulation [5] 0.9% | inhibition of viability [6] -3.43% | viability decrease (inhibition) [7] -155% | viability decrease (inhibition) [8] -6.6%

CCCCC(CC)COC(=O)c1ccc(N(C)C)cc1 (stereo unspecified)
0.5%: nuclear beta-catenin stimulation ([1]; stimulation, at 2 µM)
inactive: nuclear beta-catenin stimulation ([1]; at 10 µM) 0.3% | insulin secretion stimulation [2] -2.6% | viability decrease [3] 34.1% | tube area decrease [4] 0.5% | GLP1 secretion stimulation [5] -2.3% | inhibition of viability [6] 18% | viability decrease (inhibition) [7] 32.1% | viability decrease (inhibition) [8] 48.1%

COC(=O)c1cccnc1
1.1%: nuclear beta-catenin stimulation ([1]; stimulation, at 2 µM)
inactive: nuclear beta-catenin stimulation ([1]; at 10 µM) 1% | insulin secretion stimulation [2] -1.6% | viability decrease [3] -2.7% | tube area decrease [4] -14.2% | GLP1 secretion stimulation [5] 1.1% | inhibition of viability [6] -7.2% | viability decrease (inhibition) [7] 17.2% | viability decrease (inhibition) [8] 1.25%

Reference: PubChem BioAssay
